# Reference: PubChem BioAssay
# Several values for one entry are separate records, joined by “and”; a condition that tells them apart may be missing. Equal entries are not always repeated. Where a structure was tested more than once in an assay, its records may differ in their call. Activity calls are given as the source filed them. Cut-off read from the data, not from the text of the source, unless noted: active = nuclear beta-catenin stimulation mostly above about 4.2% (no sharp cut-off); inactive = mostly below about 10%.
# Legend:
# [1] = stimulators of nuclear beta-catenin in C2C12, primary screen, imaging, WNT3A-conditioned medium, mouse C2C12, NPC library (AID 1117326); settings: stronger effect = higher value
# [2] = stimulators of insulin release from INS-1E, primary screen, cell-based, 5 mM glucose, NPC library (AID 1117329;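 active = compound raises insulin release from rat beta cells at 5 mM glucose, no numeric limit stated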); settings: rat INS-1E insulin secretion, at 10 µM, stronger effect = higher value
# [3] = growth inhibition of GSK3B-pretreated HCT116 cells – cell-based, CellTiter-Glo, 0.2 to 20 µM (AID 1117336;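 active = compounds lowering colon cancer cell viability after pretreatment blocking the GSK3B kinase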); settings: HCT116 viability after GSK3B inhibitor, at 20 µM, stronger effect = higher value
# [4] = inhibition of endothelial tube formation, primary screen, imaging, VEGF stimulated, CD31 staining, tube area, NPC library (AID 1117340;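 active = compound that reduces growth-factor-driven endothelial tube area in a mixed cell culture, no cutoff stated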); settings: VEGF-stimulated ADSC/ECFC co-culture, at 10 µM, stronger effect = higher value
# [5] = glucagon-like peptide 1 release enhancers, primary assay, NCI-H716 cell line, NPC library (AID 1117341;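 active = compound raises GLP1 secretion from the human gut endocrine cells, with no numeric limit stated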); settings: NCI-H716 cells, at 10 µM, stronger effect = higher value
# [6] = HCT116 colon cancer cell growth inhibition, primary screen, CellTiter-Glo luminescence, NPC library (AID 1117342;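 active = compounds that lower survival of HCT116 colon cancer cells in the luminescence readout, no numeric limit stated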); settings: at 20 µM (top of the series)
# [7] = CellTiter-Glo luminescent readout of SW480 viability loss, NPC library primary (AID 1117343;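 active = compounds that lower viability of the colon cancer cells in the luminescence readout, with no numeric limit stated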); settings: CellTiter-Glo luminescence; at 20 µM (top of the series)
# [8] = decreased DLD-1 cellular survival, CellTiter-Glo luminescent readout, NPC compound collection, primary HTS (AID 1117346;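 active = compounds that lower survival of DLD-1 colon cancer cells in the luminescence readout, no cutoff given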); settings: DLD-1 viability, CellTiter-Glo luminescence; at 20 µM (top of the series)
# [9] = polyglutamine-triggered caspase-3 activation inhibitors, cell-based (AID 1583); settings: polyglutamine-induced caspase-3 activation, cell assay; stronger effect = higher value;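 tested at 10 µM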
# [10] = suppressors of polyQ aggregation in yeast, 75Q-TubU reporter (AID 1593); settings: Yeast 75Q polyglutamine aggregation reporter
# [11] = inhibitors of mitochondrial cytochrome c release, biochemical, purified mitochondria (AID 1603); settings: stronger effect = lower value;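 note: mouse liver mitochondria challenged with calcium chloride; signal normalized to the plate average as 100%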
# [12] = inhibitors of polyQ protein aggregation (AID 1604); settings: polyglutamine-induced protein aggregation inhibition assay; stronger effect = higher value; tested at 2.5 µM
# [13] = enhancers of glutamate uptake in motor neurons, MN-1 cell line (AID 1612); settings: MN-1 motor neuron cells, stronger effect = higher value;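 note: tested at 1 µM final; 0% = mean of DMSO vehicle wells on each plate; positive means more glutamate uptake than control and negative means less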
# [14] = suppressors of polyglutamine aggregation in yeast, 75Q-TubH (AID 1616); settings: S. cerevisiae 75Q-TubH polyglutamine aggregation suppression; stronger effect = higher value
# [15] = molecular target: 6-phosphogluconate dehydrogenase, decarboxylating (Homo sapiens) (UniProt P52209); assay: 6PGD enzyme inhibitors, primary screen, biochemical, human, recombinant enzyme, NADPH absorbance (AID 1159550;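 active = at least 20% inhibition of 6-phosphogluconate dehydrogenase activity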); settings: recombinant 6PGD, NADPH absorbance 341 nm; at 10 µM; stronger effect = higher value
# [16] = differential killing of epithelial or mesenchymal cells, primary screen, imaging, PC-3E GFP, TEM4-18 mCherry, co-culture (AID 1345086;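 active = compounds killing one labelled cell type while sparing the other, by normalised counts and ratio limits, not self-fluorescent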;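 for all read-outs here: cells exposed to compound for 72 h before imaging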;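 for red/green cell ratio (normalised): normalised mesenchymal count divided by normalised epithelial count so high means epithelial killing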); settings: imaging cell counts, at 1 µM; for red/green cell ratio (normalised): actives lie on both sides, counts scaled to control wells, 1 = unselective
# [17] = survival rescue of mitochondrial mutant cells in low glucose, primary screen, MELAS cybrids, Rieske KO mouse fibroblasts, CellTiter-Glo (AID 1508586;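 active = mean z-score across replicates of 1.96 or higher in either the MELAS or the Rieske mutant cell line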;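 note: z relative to plate mean and SD of compound and empty wells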)
# [18] = molecular target: NAD(+) hydrolase SARM1 (Homo sapiens) (UniProt Q6SZW1); assay: SARM1 TIR NADase inhibitors, cell lysate, NAD-Glo luminescence (AID 1508614;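 active = compound whose remaining NAD level is above about 45 nM, limit read from the data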;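 note: higher remaining NAD means stronger inhibition of SARM1 NADase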); settings: SAM-TIR HEK293T lysate NADase, at 1 µM, stronger effect = higher value
# [19] = molecular target: Mitogen-activated protein kinase 7 (Homo sapiens) (UniProt Q13164); assay: ERK5 transactivation activators in reporter cells, primary screen, cell-based, HTS (AID 1508626;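 active = luciferase signal above three times the same-plate solvent-only control wells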;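 note: luciferase driven by Gal4-ERK5 fusion binding five Gal4 sites before minimal TATA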); settings: HeLa Gal4-ERK5 transactivation, 18 h, at 5 µM, stronger effect = higher value
# [20] = measured here: epithelial PC-3E GFP cell survival
# [21] = measured here: mesenchymal TEM4-18 mCherry cell survival
# 6-phosphogluconate dehydrogenase, decarboxylating (Homo sapiens), sequence (P52209 whole entry, looked up): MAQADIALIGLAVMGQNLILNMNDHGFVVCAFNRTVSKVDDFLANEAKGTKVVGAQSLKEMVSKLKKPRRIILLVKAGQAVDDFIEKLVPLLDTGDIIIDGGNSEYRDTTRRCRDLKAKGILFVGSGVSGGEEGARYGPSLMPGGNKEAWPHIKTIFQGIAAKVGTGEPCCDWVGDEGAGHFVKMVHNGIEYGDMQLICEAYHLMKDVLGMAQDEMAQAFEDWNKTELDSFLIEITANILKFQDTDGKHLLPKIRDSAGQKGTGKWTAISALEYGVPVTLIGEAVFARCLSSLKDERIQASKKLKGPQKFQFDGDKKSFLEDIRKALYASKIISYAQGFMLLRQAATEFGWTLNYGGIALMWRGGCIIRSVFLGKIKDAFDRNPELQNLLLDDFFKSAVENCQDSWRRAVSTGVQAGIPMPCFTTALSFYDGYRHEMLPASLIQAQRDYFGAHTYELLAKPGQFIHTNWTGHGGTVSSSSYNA
# NAD(+) hydrolase SARM1 (Homo sapiens), sequence (Q6SZW1 whole entry, looked up, the tested form may be a part): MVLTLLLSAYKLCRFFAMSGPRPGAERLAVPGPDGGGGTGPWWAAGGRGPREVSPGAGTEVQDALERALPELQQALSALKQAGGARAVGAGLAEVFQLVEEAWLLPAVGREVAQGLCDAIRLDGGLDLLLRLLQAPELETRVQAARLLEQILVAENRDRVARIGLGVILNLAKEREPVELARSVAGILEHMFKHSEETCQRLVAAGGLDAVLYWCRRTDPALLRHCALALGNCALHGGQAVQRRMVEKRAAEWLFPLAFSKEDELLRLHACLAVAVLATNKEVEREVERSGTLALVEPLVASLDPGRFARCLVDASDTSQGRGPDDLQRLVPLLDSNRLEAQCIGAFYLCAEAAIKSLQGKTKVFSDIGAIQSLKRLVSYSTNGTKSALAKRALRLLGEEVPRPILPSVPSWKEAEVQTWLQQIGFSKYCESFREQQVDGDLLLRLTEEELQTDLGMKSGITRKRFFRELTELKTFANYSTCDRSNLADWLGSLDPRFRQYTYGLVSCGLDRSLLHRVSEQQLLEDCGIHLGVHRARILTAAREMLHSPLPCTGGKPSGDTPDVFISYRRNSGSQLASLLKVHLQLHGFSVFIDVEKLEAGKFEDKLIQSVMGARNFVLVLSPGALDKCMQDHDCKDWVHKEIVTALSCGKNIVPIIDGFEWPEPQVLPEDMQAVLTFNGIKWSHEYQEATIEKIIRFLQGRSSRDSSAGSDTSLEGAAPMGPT
# Mitogen-activated protein kinase 7 (Homo sapiens), sequence (Q13164 whole entry, looked up, the tested form may be a part): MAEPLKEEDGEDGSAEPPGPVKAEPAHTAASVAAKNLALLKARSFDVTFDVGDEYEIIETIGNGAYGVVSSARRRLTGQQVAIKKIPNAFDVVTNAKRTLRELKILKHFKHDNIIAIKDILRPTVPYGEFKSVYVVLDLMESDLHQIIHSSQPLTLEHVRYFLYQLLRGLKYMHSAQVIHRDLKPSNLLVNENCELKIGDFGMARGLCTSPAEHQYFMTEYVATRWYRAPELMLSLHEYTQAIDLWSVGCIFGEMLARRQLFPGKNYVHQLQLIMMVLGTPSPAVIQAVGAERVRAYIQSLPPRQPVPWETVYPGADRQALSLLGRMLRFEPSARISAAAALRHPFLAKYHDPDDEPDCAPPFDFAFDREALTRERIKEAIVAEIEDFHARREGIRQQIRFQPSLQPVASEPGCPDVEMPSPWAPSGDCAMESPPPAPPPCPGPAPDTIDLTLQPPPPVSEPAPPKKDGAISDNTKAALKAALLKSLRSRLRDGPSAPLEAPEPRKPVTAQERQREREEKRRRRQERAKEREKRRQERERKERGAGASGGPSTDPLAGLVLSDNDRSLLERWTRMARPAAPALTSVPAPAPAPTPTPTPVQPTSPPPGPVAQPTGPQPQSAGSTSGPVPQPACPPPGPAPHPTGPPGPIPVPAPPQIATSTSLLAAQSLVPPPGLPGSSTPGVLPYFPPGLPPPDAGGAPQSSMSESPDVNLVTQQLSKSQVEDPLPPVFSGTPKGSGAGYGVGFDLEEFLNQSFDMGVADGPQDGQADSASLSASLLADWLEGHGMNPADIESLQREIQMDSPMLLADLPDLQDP
smiles,measurement,setting,value
CN(C)CCN(Cc1ccsc1)c1ccccn1,nuclear beta-catenin stimulation,[1]; at 10 µM,-1.6% (inactive)
same,nuclear beta-catenin stimulation,"[1]; stimulation, at 2 µM",1.7%
same,insulin secretion stimulation,[2],1.3% (inactive)
same,viability decrease,[3],4.6% (inactive)
same,tube area decrease,[4],-14.7% (inactive)
same,GLP1 secretion stimulation,[5],-2.8% (inactive)
same,inhibition of viability,[6],5.1% (inactive)
same,viability decrease (inhibition),[7],-0.5% (inactive)
same,viability decrease (inhibition),[8],-3.9% (inactive)
N=C(N)c1ccc(OCCCCCOc2ccc(C(=N)N)cc2)cc1,inhibition,[9],-13.3%
same,score,[10],0.69
same,cytochrome c release ratio,[11],2.1
same,inhibition of aggregation,[12],62.8%
same,glutamate uptake change,[13],6.93%
same,aggregation suppression score,[14],0.265
same,nuclear beta-catenin stimulation,[1]; at 10 µM,-0.7% (inactive)
same,nuclear beta-catenin stimulation,"[1]; stimulation, at 2 µM",1.1%
same,insulin secretion stimulation,[2],2.3% (inactive)
same,viability decrease,[3],0.4% (inactive)
same,tube area decrease,[4],43.4% (active)
same,GLP1 secretion stimulation,[5],-3.5% (inactive)
same,inhibition of viability,[6],12.5% (inactive)
same,viability decrease (inhibition),[7],60.9% (active)
same,viability decrease (inhibition),[8],55.1% (active)
same,inhibition,[15],12.1% (inactive)
same,red/green cell ratio (normalised),[16],0.75 (inactive)
same,normalised cell number,[16]; [20],1.05
same,normalised cell number,[16]; [21],0.79
same,z-score,"[17]; MELAS cybrid survival, CellTiter-Glo 48 h, stronger effect = higher value",6.07 (active) and -3.61 (inactive) and 2.69 (active)
same,z-score,"[17]; Rieske KO mouse fibroblast survival, CellTiter-Glo 72 h",6.42 and -2.57 and -1.21
same,remaining NAD,[18],10 nM (inactive)
Oc1ccc(/C=C/c2cc(O)cc(O)c2)cc1,nuclear beta-catenin stimulation,[1]; at 10 µM,2.4% (inactive)
same,nuclear beta-catenin stimulation,"[1]; stimulation, at 2 µM",2.2%
same,insulin secretion stimulation,[2],0.1% (inactive)
same,viability decrease,[3],19% (inactive)
same,tube area decrease,[4],56.1% (active)
same,GLP1 secretion stimulation,[5],2.9% (inactive)
same,inhibition of viability,[6],65% (active)
same,viability decrease (inhibition),[7],75.5% (active)
same,viability decrease (inhibition),[8],35.3% (inactive)
same,inhibition,[15],0.743% (inactive)
same,red/green cell ratio (normalised),[16],1.06 (inactive)
same,normalised cell number,[16]; [20],0.97
same,normalised cell number,[16]; [21],1.04
same,luciferase signal,[19],84 AU (inactive)
C[C@@H](O)[C@H]1C(=O)N2C(C(=O)O)=C(S[C@@H]3CN[C@H](CNS(N)(=O)=O)C3)[C@H](C)[C@H]12,nuclear beta-catenin stimulation,[1]; at 10 µM,2.9% (inactive)
same,nuclear beta-catenin stimulation,"[1]; stimulation, at 2 µM",3%
same,insulin secretion stimulation,[2],-0.6% (inactive)
same,viability decrease,[3],14% (inactive)
same,tube area decrease,[4],-14% (inactive)
same,GLP1 secretion stimulation,[5],0.3% (inactive)
same,inhibition of viability,[6],25.7% (inactive)
same,viability decrease (inhibition),[7],3.1% (inactive)
same,viability decrease (inhibition),[8],-20.9% (inactive)
